Bioassay records: PubChem, several laboratories
RmlCD inh mix: RmlC/RmlD inhibition, mixture screen; RmlC/RmlD coupled enzyme inhibition, 384-well mixture HTS; inhibition, % at 5.5 µM; actives 0.39% (n = 110,000); AID 1532; in the data active means inhibition above about 30%, passing the limit was not always enough; inconclusive means no clear call, values can overlap the other calls
HIV RNase H inh: blocks HIV-1 RNase H cleavage of RNA/DNA duplex; P04585; RT-RNase H RNA/DNA duplex cleavage, fluorescence; actives 1.9% (n = 65,000); inhibition, % at 10 µM; in the data active means inhibition above about 50%
RmlCD artifact: RmlC/RmlD fluorescence artifact, counter-screen. calls only. actives 96% (n = 360). RmlC/RmlD assay fluorescence artifact counter-screen. shares compounds with RmlCD inh mix; call rule not given here;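 further: compound alone with no enzyme and no substrates present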
Active calls of the source: *; i = inactive; ? = inconclusive; nt = no result shown; + = active, no number. Many of the other results were omitted from the sample, so hits are more common in it than they were.

SMILES	RmlCD inh mix	HIV RNase H inh	RmlCD artifact
CCOC(=O)c1ccc(CNC(=O)Cn2nnc(-c3ccc(C)cc3)n2)o1	nt	-6	nt
CC(C)CCOc1ccc(C(=O)CCNC(C)C(=O)O)cc1 (stereo unspecified)	4	-25	nt
O=C(Nc1ccccc1)N1CCCC(c2nc(-c3ccc(F)cc3)no2)C1 (stereo unspecified)	1	nt	nt
COc1cccc2cc(C(=O)NCc3ccccn3)c(=O)oc12	7	nt	nt
Cc1cccc(-n2c(SCC(=O)N3CCCC3)nc3n[nH]c(C)c3c2=N)c1	3	nt	nt
CCCCc1cc(=O)oc2c(CN(C)C)c(O)ccc12	72*	-10	+
CCOC(=O)c1cccc(NS(=O)(=O)c2ccc(NC(C)=O)cc2)c1	4	nt	nt
COc1ccc(O)c(-c2[nH]ncc2C(=O)c2ccccc2C)c1	4	-6	nt
C=CCOc1ccc(C2OC34CCCCC3C(C#N)(C#N)C2(C#N)C(=N)O4)cc1 (stereo unspecified)	60*	nt	+
COc1ccc2cc3cc(C(=O)NCCCN4CCOCC4)oc3nc2c1	43*	-13	+
COC(C[C@@H]1O[C@@H]1[C@H](O)COCc1ccccc1)OC	-7	nt	nt
O=C(NC1CCCCC1)N(Cc1cc2cc3c(cc2[nH]c1=O)OCCO3)C1CCCCC1	1	nt	nt
O=c1oc2c(CN3CCCCC3)c(O)ccc2c2c1CCCC2	96*	nt	+
COc1cc(NC(=O)c2cccs2)c(C(=O)OCC(=O)NCc2ccccc2)cc1OC	45*	nt	+
Fc1ccc(Cn2ccc(-c3cnc(-c4ccccc4)s3)n2)cc1	-9	nt	nt
COc1ccc(-c2cc(=NCCC(=O)O)c3cc(C)ccc3o2)cc1	nt	nt	+
Cc1cccc(-n2nc3c(c2NC(=O)c2ccc(Br)o2)CSC3)c1	-1	38	nt
O=C(CCSc1nc(-c2ccco2)cc(C(F)(F)F)n1)Nc1ccc2c(c1)OCO2	4	-1	nt
CN(C)CCCNc1oc(-c2ccccc2)nc1C#N	17	-10	nt
Cc1cc(=O)oc2cc(OC(=O)c3ccccc3)ccc12	46*	nt	+
Cc1cc(=O)[nH]c(/N=C(/NC(=O)c2ccccc2)Nc2ccc3c(c2)OCCO3)n1	nt	48	nt
O=C(Nc1c(Cl)cc(Cl)cc1-c1nc2ccccc2s1)c1ccc(Br)o1	-13	nt	nt
CCCc1[nH][nH]c(=O)c1C(c1ccccc1)C(C#N)C#N (stereo unspecified)	7	-71	nt
Cn1cc([N+](=O)[O-])c(C(=O)Nc2cc(Oc3cccnc3)cc([N+](=O)[O-])c2)n1	4	nt	nt
CN(C(=O)c1cccnc1)c1nnc(-c2cnccn2)s1	4	-5	nt
SMILES	RmlCD inh mix	HIV RNase H inh	RmlCD artifact
CCCCOc1ccc(C2OC34CCCCC3C(C#N)(C#N)C2(C#N)C(=N)O4)cc1 (stereo unspecified)	161*	nt	+
Cc1ccc(-c2csc(=S)n2CC(=O)OCC(=O)NCc2ccc(F)cc2)cc1	1	nt	nt
CC1=C(C#N)C(c2cccnc2)C2=C(CC(C)(C)CC2=O)N1 (stereo unspecified)	59*	-4	+
c1ccc(-c2cn3c(n2)SCC3)cc1	0	nt	nt
COc1ccc(C[C@H]2c3cc(O)c(OC)cc3CC[N+]2(C)[O-])cc1O (stereo partly specified)	-34	nt	nt
Cc1ccc(OCCOCCn2ccnc2)c(Br)c1	7	-76	nt
CC1Cc2ccccc2N1C(=O)CSc1nnnn1Cc1ccccc1 (stereo unspecified)	10	-56	nt
Cc1cc(C)c2c(n1)nn1c(NCCCN(C)C)cc(C)nc21	86*	-7	+
COCC(C)OC(=O)c1c(N)n(Cc2ccco2)c2nc3ccccc3nc12 (stereo unspecified)	56*	7	+
O=C(O)c1cccc(N2CCCC2)c1	-10	3	nt
COC(=O)c1cc2c(=O)n3ccccc3nc2n(C(C)C)c1=N	nt	-26	nt
O=C1NCC(=O)N2CCC[C@@H]12	-4	nt	nt
CCCCC(=O)Nc1ccc(C(=O)Nc2nc(CC(=O)OCC)cs2)cc1	-123	nt	nt
Cc1cccn2c(=O)c3cc(C(=O)NC4CCCCC4)c(=N)n(CCN4CCOCC4)c3nc12	nt	20	nt
COC(=O)Cc1c(C)c2ccc(O)c(CN3CCCC(C)C3)c2oc1=O (stereo unspecified)	96*	nt	+
COCCCNC(CC(=O)Nc1ccc(N(C)C)cc1)C(=O)O (stereo unspecified)	nt	1	nt
CCOC(=O)Nc1ccc(OC)cc1S(=O)(=O)N1CCCCC1	nt	-54	nt
O=c1oc2c(CN3CCOCC3)c(O)ccc2c2c1CCCC2	147*	-14	+
CCOC(=O)C1=C(CSc2nc(-c3ccccc3)ccc2C#N)OC(N)=C(C#N)C1c1cccnc1 (stereo unspecified)	45*	nt	+
COc1ccc(C2/C=C\CN(Cc3ccncc3)CC(=O)N2Cc2ccc(F)cc2)cc1 (stereo unspecified)	-16	nt	nt
CCNC(=O)NC(=O)CSc1ccc(NC(C)=O)cc1	6	-1	nt
COC(=O)c1c(N)n(-c2ccc(NC(C)=O)cc2)c2nc3ccccc3nc12	64*	7	+
C[C@@H]1C=C(C(=O)NC2CC2)O[C@H](OCc2ccc(CO)cc2)C1	-9	nt	nt
CCCSc1nc2c(c(=O)[nH]c(=O)n2C)n1Cc1ccc(C)cc1	19	5	nt
CCNC(=O)c1sc(=S)n(-c2ccc(C)cc2)c1N	17	nt	nt
SMILES	RmlCD inh mix	HIV RNase H inh	RmlCD artifact
Cc1cc(C(F)(F)F)c(C#N)c(=O)[nH]1	32*	nt	+
CC(C)CCNC(=O)C1CC(c2ccc(C(F)(F)F)cc2)=NO1 (stereo unspecified)	-1	nt	nt
CC(=O)/C(CN1CCCCC1)=N\O	1	-10	nt
O=C(Nc1cccc(Cl)c1)Nc1cccc(Cl)c1	-14	nt	nt
CC(Oc1ccc2oc(-c3ccccc3)c(C(=O)O)c2c1)C(=O)O (stereo unspecified)	58*	-2	+
Cc1nnc(SCC(=O)N(Cc2ccccc2)C(C)C)n1-c1ccccc1	11	nt	nt
COCCCn1c(=O)/c(=C\c2ccc(OC(F)F)c(OC)c2)s/c1=C(/C#N)C(=O)NCCOC	nt	nt	i
COc1ccc(NC(=O)c2cc3n(n2)C(C(F)(F)F)CC(c2ccco2)N3)cc1 (stereo unspecified)	-3	6	nt
CCOC(=O)N1CCC(N2CCN(S(=O)(=O)c3ccc4ccccc4c3)CC2)CC1	-6	nt	nt
COc1ccc2cc(CN(Cc3cccnc3)Cc3nnnn3Cc3ccccc3)c(=O)[nH]c2c1	33*	-14	i
CC(C)C1C(C#N)=C(N)SC(N)=C1C#N	131	-8	nt
CCCCOCCCn1c(-c2ccco2)nc2nc3ccccc3nc21	41*	17	+
CCCCNC(=O)c1cc2c(=O)n3cccc(C)c3nc2n(Cc2ccncc2)c1=N	89*	-12	+
CN(C)c1ccnc(SCc2ccccc2Cl)c1C#N	6	-66	nt
CCO[C@H]1OC(C(=O)N2CCN(Cc3ccc4c(c3)OCO4)CC2)=C[C@@H](C2CC2)[C@@H]1CCCO	9	nt	nt
COC(=O)[C@H]1C[C@H]1[C@@H](NC(=O)c1ccc[nH]1)c1ccccc1	8	nt	nt
N#CC1(C#N)COC23CCCCC2C1(C#N)C(=N)O3 (stereo unspecified)	107*	nt	+
COc1ccc2c3c(c(=O)oc2c1OCC(N)=O)CCCC3	32*	-15	+
CCc1ccc(-c2cc(C(F)(F)F)n3nc(C(=O)Nc4cnn(Cc5ccccc5C)c4)cc3n2)s1	+	nt	+
CN(C)CCNC(=O)c1ccc(CS(=O)(=O)c2ccc(Br)cc2)o1	4	-6	nt
